Assay results published in ChEMBL document CHEMBL3988442, “University of Dundee, Small-Polar-MMV Screening Library” (2021).

Assays:
[1] = target: T1, Aspartate--tRNA(Asp/Asn) ligase (Mycobacterium tuberculosis (strain ATCC 25618 / H37Rv)) (UniProt P9WFW3); test: Assay for Asp RNA synthetase-1 from Mycobacterium tuberculosis; assay type: functional; set-up: scale not given: direction of the effect not stated beside the values; conditions: 30 µM; further: in the data most compounds retested in dose-response had high values
T1 sequence (whole entry): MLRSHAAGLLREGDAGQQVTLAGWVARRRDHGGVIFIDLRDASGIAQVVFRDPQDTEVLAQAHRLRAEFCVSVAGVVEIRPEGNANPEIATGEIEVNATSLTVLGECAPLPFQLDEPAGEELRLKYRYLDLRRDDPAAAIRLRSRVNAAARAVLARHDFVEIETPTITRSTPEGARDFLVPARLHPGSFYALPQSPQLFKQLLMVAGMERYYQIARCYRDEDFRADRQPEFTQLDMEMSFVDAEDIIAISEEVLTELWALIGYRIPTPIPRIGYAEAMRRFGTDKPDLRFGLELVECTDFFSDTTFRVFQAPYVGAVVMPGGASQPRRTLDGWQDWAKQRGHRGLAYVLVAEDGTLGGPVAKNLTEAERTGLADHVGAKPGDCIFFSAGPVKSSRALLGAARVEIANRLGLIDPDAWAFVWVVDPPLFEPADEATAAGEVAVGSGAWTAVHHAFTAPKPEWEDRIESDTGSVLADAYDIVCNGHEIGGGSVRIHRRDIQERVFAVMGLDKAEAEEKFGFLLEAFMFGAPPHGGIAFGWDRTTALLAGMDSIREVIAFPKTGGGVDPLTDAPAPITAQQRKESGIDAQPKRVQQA

[2] = target: Shiga toxin 2 (Escherichia coli O157:H7) (UniProt P09385+P09386); test: E. coli 0.157:H7 Shiga Toxin SOP - stx2 screening assay; assay type: functional; set-up: scale not given: direction of the effect not stated beside the values; conditions: 30 µM

CNC(=O)N1CC[C@@H]2CN(Cc3cccnc3)S(=O)(=O)[C@@H]2CC1
Percent Effect [1]: 1.91% | Percent Effect [2]: -0.136%

CCN(CC)CC1CN(CCc2ccccc2)Cc2nccn2C1 (configuration not stated)
Percent Effect [1]: -4.79% | Percent Effect [2]: 4.72%

COc1ccccc1NC(=O)CSC1CCc2ccccc2NC1=O (configuration not stated)
Percent Effect [1]: -0.871% | Percent Effect [2]: -1%

O=C1NC(c2ccccc2)=N[C@@]12CC[C@@H]1CN(CC3CCOCC3)C[C@@H]12
Percent Effect [1]: 1.31% | Percent Effect [2]: -0.652%

c1ccc(-c2cnc(CN3CCn4c(nnc4C4CC4)C3)o2)cc1
Percent Effect [1]: 0.278% | Percent Effect [2]: 23.8%

CC1=Nc2c(c(=O)[nH]n2C(C)C)C(c2ccc(F)c(F)c2)S1 (configuration not stated)
Percent Effect [1]: 1.86% | Percent Effect [2]: 22.2%

Cc1noc(C)c1CN1CC[C@H]2OCC[C@@H](C(=O)N3CCCO3)[C@@H]2C1
Percent Effect [1]: -1.14% | Percent Effect [2]: -15.4%

CC(C)c1n[nH]c(C(=O)Nc2ccnn2C(C)C)c1Br
Percent Effect [1]: -9.11% | Percent Effect [2]: -15.3%

Cc1ncoc1C(=O)N1C[C@H]2CCC[C@@]2(COCC2CCOCC2)C1
Percent Effect [1]: -1.27% | Percent Effect [2]: 3.67%

Cn1cc(CN2CCCC3(CCN(Cc4cccnc4)C3=O)C2)cn1 (configuration not stated)
Percent Effect [1]: -1.18% | Percent Effect [2]: -7.77%

CN(Cc1cccc(F)c1)S(=O)(=O)N1CCOCC1
Percent Effect [1]: -3.02% | Percent Effect [2]: 3.45%

O=C(NC1CC1)[C@@H]1CCO[C@@H]2CCN(C3CCOCC3)C[C@@H]21
Percent Effect [1]: -3.45% | Percent Effect [2]: -22%

Cc1ccc(C(=O)N2C[C@@H]3OCCN(CCN4CCCC4)[C@@H]3C2)cn1
Percent Effect [1]: -1.02% | Percent Effect [2]: 3.78%

CC(=O)NC1CCCN(C(=O)Nc2cnc3c(cnn3C(C)C)c2)C1 (configuration not stated)
Percent Effect [1]: -4.11% | Percent Effect [2]: 18%

Cc1cc(C)cc(-c2ccc(CC3(C(=O)O)CCOCC3)cc2)c1
Percent Effect [1]: 4.9% | Percent Effect [2]: -4.63%

CC(CN1CCOCC1)NC(=O)NCc1ccc(Cl)s1 (configuration not stated)
Percent Effect [1]: 2.25% | Percent Effect [2]: -2.94%
